The panel holds about 83,000 compounds, 20% with a hit somewhere; the sample as a whole holds those more often.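 Results are percent growth after 48 hours of single-concentration exposure. 100 means growth as in untreated cells, lower positive values show inhibition; negative values down to -100 show cell death.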 Values without a mark were called inactive. Calls of active or inactive are those of the source. The calls were made as follows: active = growth percent below 10; inactive = the rest.
Columns and labels:
Test in all cases: NCI-60 one-dose screen, 48 h (100 = growth as untreated, 0 = no growth, -100 = all killed)
Conditions in all cases: 10 µM
HCT-15 colon = tested on: HCT-15 colon
HT29 colon = tested on: HT29 colon
SNB-75 CNS = tested on: SNB-75 CNS
SNB-19 CNS = tested on: SNB-19 CNS
U251 CNS = tested on: U251 CNS
PC-3 prostate = tested on: PC-3 prostate
SK-MEL-5 melanoma = tested on: SK-MEL-5 melanoma
UACC-62 melanoma = tested on: UACC-62 melanoma
LOX IMVI melanoma = tested on: LOX IMVI melanoma
SK-MEL-28 melanoma = tested on: SK-MEL-28 melanoma
SK-MEL-2 melanoma = tested on: SK-MEL-2 melanoma
EKVX NSCLC = tested on: EKVX NSCLC
SN12C renal = tested on: SN12C renal
UO-31 renal = tested on: UO-31 renal
TK-10 renal = tested on: TK-10 renal
ACHN renal = tested on: ACHN renal
CAKI-1 renal = tested on: CAKI-1 renal
A498 renal = tested on: A498 renal
MOLT-4 leukemia = tested on: MOLT-4 leukemia
CCRF-CEM leukemia = tested on: CCRF-CEM leukemia

SMILES | growth (HCT-15 colon) | growth (HT29 colon) | growth (SNB-75 CNS) | growth (SNB-19 CNS) [%] | growth (U251 CNS) | growth (PC-3 prostate) | growth (SK-MEL-5 melanoma) | growth (UACC-62 melanoma) | growth (LOX IMVI melanoma) | growth (SK-MEL-28 melanoma) | growth (SK-MEL-2 melanoma) | growth (EKVX NSCLC) | growth (SN12C renal) | growth (UO-31 renal) | growth (TK-10 renal) | growth (ACHN renal) | growth (CAKI-1 renal) | growth (A498 renal) | growth (MOLT-4 leukemia) | growth (CCRF-CEM leukemia)
Cc1ccc(/C=C2/C(=O)N(C)c3ccc(S(=O)(=O)Nc4ccc(C(C)(C)C)cc4)cc32)s1 | 83.8% | 75.7% | -9.41% (active) | 66.6 | 62.6% | 56.6% | 89.4% | 74.9% | 58.1% | 81.8% | 94.3% | 103% | 78.9% | 73.4% | 90.9% | 56% | 45% | 90.8% | 73.3% | 
CC(C)(C)OC(=O)N1CCc2c(sc3ncnc(N/N=C/c4cccc5ccccc45)c23)C1 | 6.88% (active) | 26.2% | -3.28% (active) | 26.3 | 33.7% | 25.9% | -57.2% (active) | 0.0448% (active) | 13.1% | 32.9% | 49.4% | 8.53% (active) | 32.8% | -8.22% (active) | 36.9% | 6.63% (active) | 24.2% | 4.77% (active) | 14.4% | 
CC(C)(C)OC(=O)CN1CCc2c(sc3ncnc(N/N=C/c4cccc5ccccc45)c23)C1 | 16.7% | 45% | 46% | 53.7 | 45.7% | 31.9% | 11.1% | 6.64% (active) | 26.2% | 50.1% | 71.1% | 2.48% (active) | 48.4% | 3.34% (active) | 50.5% | 15.7% | 35.1% | 52.4% | 9.27% (active) | 
Cc1ccc(/C=C/C(=O)C(=O)/C=C/c2ccc(C)cc2)cc1 | 95.5% | 91.4% | 90.4% | 103 | 93% | 92.2% | 106% | 96.7% | 89.3% | 108% | 105% | 92.7% | 105% | 89.7% | 92% | 104% | 94.8% | 101% | 91.8% | 
O=C(CCn1cnc2c(cc(-c3ccccc3)n2-c2ccccc2)c1=O)Nc1ccc(F)cc1 | 81.4% | 89.9% | 4.9% (active) | 72.9 | 70.9% | 68.6% | 77.5% | 63.2% | 79.4% | 80.5% | 84.5% | 80.8% | 73.6% | 75% | 92.8% | 55.7% | 97.1% | 63.8% | 85.5% | 
Clc1ccc(C2=NN=C3C(Cc4ccccc4)=Nc4ccccc4N3C2)cc1 | 68.6% | 84.6% | 98.5% | 93.3 | 62.1% | 65.1% | 80.3% | 79.6% | 65.2% | 83.4% | 105% | 86% | 83.2% | 63.1% | 68.4% | 63.2% | 55.4% | 68.5% | 61.3% | 
COc1cc(C(=O)N2CCN(c3cc4c(cc3F)c(=O)c(C(=O)NO)cn4C3CC3)CC2)cc(OC)c1OC | 106% | 105% | 96.3% | 100 | 98.1% | 93.6% | 101% | 95% | 94.1% | 108% | 90.2% | 89.5% | 108% | 92.1% | 87.4% | 101% | 94.4% | 91.4% | 103% | 
O=C(COc1cccc(/C=C2\CSc3ccccc3C2=O)c1)c1ccc(Cl)cc1 | -49.7% (active) | -86.3% (active) | 94.6% | 60.8 | -97.9% (active) | -39.6% (active) | -94.4% (active) | -73.9% (active) | -100% (active) | -81.7% (active) | -71.6% (active) | 68.1% | -6.61% (active) | -79% (active) | -4.52% (active) | -65.6% (active) | -65.2% (active) | 54% | -67.3% (active) | -51.6% (active)
O=C(CSc1nccc(Nc2cccc3ccccc23)n1)c1ccc(Cl)cc1 | 101% | 86.9% | 88% | 89.3 | 96.1% | 83.9% | 98.3% | 70.2% | 77.6% | 106% | 102% | 76.9% | 82.6% | 49.8% | 112% | 91.7% | 60.3% | 105% | 88.1% | 83.1%
Cc1n[nH]c(C)c1N=Nc1cccc2c1C(=O)c1ccccc1C2=O | 78.4% | 96.8% | 95.1% | 93.1 | 92.4% | 90.5% | 93.1% | 89.5% | 69.8% | 113% | 105% | 61.8% | 91.6% | 66.4% | 97.8% | 80% | 73.6% | 55.2% | 84.5% | 
O=C(CCCSc1nc(-c2ccccc2)cc(-c2ccc(Cl)cc2)n1)NO | 18.5% | 20.3% | 5.53% (active) | 20.1 | 16.8% | 20.6% | -27.7% (active) | -15.3% (active) | -3.49% (active) | 30.9% | 16.4% | -10.5% (active) | 6.93% (active) | -26.4% (active) | 21.9% | -0.78% (active) | 2.37% (active) | -15.3% (active) | 11.2% | 
C#CCOc1c(OC)cc(C(=O)/C(C)=C/c2cccc(N=[N+]=[N-])c2)cc1OC | 18.7% | 2.11% (active) | 15.1% | 34.5 | 18.7% | 22.7% | 35.2% | 37.7% | 30.4% | 58.8% | 27.5% | 46% | 41.8% | 50.9% | 60.8% | 32.4% | 42.9% | 23.4% | 21.8% | 
COc1ccc(Cl)cc1Nc1nc(C(F)(F)F)ccc1C(=O)N/N=C/c1cc(OC)c(OC)c(OC)c1 | 23.7% | 32% | 32.6% | 38.9 | 16.3% | 6.2% (active) | 18.8% | -48% (active) | -61.5% (active) | 30.2% | 9.11% (active) | 32.6% | 25.1% | 15.4% | 20.2% | 16% | 27.6% | 26.8% | 9.62% (active) | 
CC(C)(C)OC(=O)N1CCc2c(sc3ncnc(N/N=C/c4ccc(Br)cc4)c23)C1 | 28.1% | 33.8% | 61.8% | 69.5 | 67.3% | 44% | 24% | 42.2% | 54.8% | 63.2% | 68.4% | 52% | 75.2% | 44.7% | 78.2% | 53.1% | 41% | 31.2% | 33.9% | 
O=C(CN1CCN(C(=O)c2ccccc2)CC1)Nc1ccccc1SCc1ccccc1 | 87.3% | 81% | 75.6% | 90.7 | 90.8% | 57.9% | 56.9% | 52% | 73.9% | 98.2% | 66.8% | 72.3% | 77.9% | 52.2% | 82.2% | 80.8% | 71.8% | 86.6% | 74.1% | 
COc1ccc(/C=C/C(=O)C(=O)/C=C/c2ccc(OC)c(OC)c2)cc1OC | -3.56% (active) | -35.2% (active) | 64.9% | 33.1 | 6.4% (active) | 43.6% | 77.9% | -10.8% (active) | -66.4% (active) | -9.43% (active) | 96.6% | 62.6% | 2.82% (active) | 0.571% (active) | 68.6% | -0.679% (active) | 84.3% | 72.9% | 23.4% | 

From PubChem BioAssay (NCI)
